Assay results published in PubChem BioAssay (NCI).
Compounds without any hit were thinned out: in the full panel of roughly 83,000, 20% have a hit.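 Cell lines were cultured in 96-well plates, exposed to a single compound concentration, and assessed for percent growth 48 hours later.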 The source made the active and inactive calls. How the source made its calls: active means growth percent below 10; inactive means the rest.

What was measured:
Experiment in all cases: NCI-60 one-dose screen, 48 h (100 = growth as untreated, 0 = no growth, -100 = all killed)
Details in all cases: 10 µM unless noted
T-47D breast = test system: T-47D breast
BT-549 breast = test system: BT-549 breast
MDA-MB-435 melanoma = test system: MDA-MB-435 melanoma
MCF7 breast = test system: MCF7 breast
HCT-116 colon = test system: HCT-116 colon
HCC-2998 colon = test system: HCC-2998 colon
KM12 colon = test system: KM12 colon
SW-620 colon = test system: SW-620 colon

Measured: growth

O=C(CCCCCCN1CC(=O)N2[C@@H](C3CC3)c3[nH]c4ccccc4c3C[C@H]2C1=O)NO
inactive: T-47D breast 66.1% | BT-549 breast 104% | MDA-MB-435 melanoma 40.3% | MCF7 breast 39.9% | HCT-116 colon 33.4% | HCC-2998 colon 108% | KM12 colon 84.2%

NS(=O)(=O)c1cccc(Nc2nc(SCC(=O)c3ccc(Cl)cc3)nc3c2CCC3)c1
inactive: T-47D breast 90.4% | BT-549 breast 84.7% | SW-620 colon 102% | MCF7 breast 82.9% | HCT-116 colon 95.7% | HCC-2998 colon 107% | KM12 colon 105%

CN(C)c1ccc(-c2cc(-c3c[nH]c4ccccc34)nc(N)c2C#N)cc1
inactive: T-47D breast 39.9% | BT-549 breast 27.8% | MDA-MB-435 melanoma 13.6% | MCF7 breast 28% | HCT-116 colon 14.5% | HCC-2998 colon 49.7% | KM12 colon 18.2%

CC1=C(SCC(=O)OCCCCCC(C)C)C(=O)c2ccccc2C1=O
inactive: T-47D breast 74.3% | BT-549 breast 94.4% | SW-620 colon 99.3% | MCF7 breast 72.1% | HCT-116 colon 89.7% | HCC-2998 colon 110% | KM12 colon 91.2%

COc1ccc2[nH]cc(/C=N/Nc3ccnc4cc(Cl)ccc34)c2c1
active: T-47D breast -53.6% | BT-549 breast -91.8% | MDA-MB-435 melanoma -90.8% | MCF7 breast -69.1% | HCT-116 colon -50.5% | HCC-2998 colon -89.4% | KM12 colon -78%

Cn1cc(-c2nnc(N)nc2-c2c[nH]c3ccc(F)cc23)c2cc(Br)ccc21
inactive: T-47D breast 29.4% | BT-549 breast 11.1% | SW-620 colon 20.4% | MCF7 breast 12.3% | HCT-116 colon 14.9% | HCC-2998 colon 53.6% | KM12 colon 22.5%

Cc1ccc(NC(=O)/C=C/c2ccc(OCCCOc3ccc4c(C)cc(=O)oc4c3)cc2)cc1
inactive: T-47D breast 70.3% | BT-549 breast 98.7% | MDA-MB-435 melanoma 77.1% | MCF7 breast 73.4% | HCT-116 colon 78.9% | HCC-2998 colon 80.5% | KM12 colon 84.8%

Fc1ccc(-c2cn3c(-c4c[nH]c5ccc(Br)cc45)csc3n2)cc1
inactive: T-47D breast 66.3% | BT-549 breast 95.4% | SW-620 colon 81.4% | MCF7 breast 60.9% | HCT-116 colon 73.8% | HCC-2998 colon 100% | KM12 colon 66.5%

COC(=O)CNC(=O)c1cccc(-c2cc(=O)c3c(OC)c(OC)c(OC)cc3o2)c1
inactive: T-47D breast 107% | BT-549 breast 102% | MDA-MB-435 melanoma 107% | HCT-116 colon 101% | HCC-2998 colon 100% | KM12 colon 103%

Cc1ccc(C(=O)Nc2ccc(CNCCN3CCOCC3)c(C(F)(F)F)c2)cc1C#Cc1cnc2cccnn12
inactive: SW-620 colon 14.1%
active: T-47D breast 4.34% | MDA-MB-435 melanoma -28% | MCF7 breast 6.79% | HCT-116 colon 2.51% | HCC-2998 colon 6.09% | KM12 colon 1.77%

CCN(CC)CCOc1ccc(C(=C(C)Cc2ccc(OC)cc2)c2ccc(OCCN(CC)CC)cc2)cc1
inactive: T-47D breast 64.2% | HCT-116 colon 16.3% | HCC-2998 colon 44.8% | KM12 colon 48.6%
active: MDA-MB-435 melanoma -66.1% | SW-620 colon -6.4% | MCF7 breast -33.8%

Cc1ccc(NC2=C(Cl)C(=O)c3nc(C)ccc3C2=O)c(C)c1
inactive: BT-549 breast 62.9% | HCC-2998 colon 64.6% | KM12 colon 44.9%
active: T-47D breast -46.1% | MCF7 breast -64.4% | HCT-116 colon -67.7%

COc1ccc2c(c1)c(-c1nnc(N)nc1-c1c[nH]c3ccc(F)cc13)cn2C
inactive: T-47D breast 46.5% | BT-549 breast 53.5% | SW-620 colon 25.7% | MCF7 breast 18.9% | HCT-116 colon 21.4% | HCC-2998 colon 74.6% | KM12 colon 22.9%

CCOC(=O)c1ccc(NC2=C(Cl)C(=O)c3nc(C)ccc3C2=O)cc1
inactive: MDA-MB-435 melanoma 21.6% | HCC-2998 colon 80.3% | KM12 colon 50.8%
active: T-47D breast -0.935% | SW-620 colon -19.6% | HCT-116 colon 7.29%

CC(=O)c1cc(C(=O)N2c3ccccc3Sc3ccccc32)n2c1ccc1ccccc12
inactive: T-47D breast 75.5% | BT-549 breast 52.6% | SW-620 colon 41.6% | HCT-116 colon 25.6% | HCC-2998 colon 87.8% | KM12 colon 44.6%

N#Cc1c(-c2ccc(F)cc2)cc(-c2c[nH]c3ccccc23)nc1-c1c[nH]c2ccccc12
inactive: T-47D breast 89.9% | BT-549 breast 109% | SW-620 colon 107% | MCF7 breast 89.3% | HCT-116 colon 105% | HCC-2998 colon 109% | KM12 colon 101%

O=C(CCCCCCNC(=O)C(O)(O)C(F)(F)F)Nc1ccc(Cl)cc1
active: SW-620 colon 5.2% | HCT-116 colon 3.99%
inactive: T-47D breast 10.5% | BT-549 breast 45.9% | HCC-2998 colon 25.6% | KM12 colon 20.6%

CCOC(=O)c1c(NC(=O)c2cccc(C(F)(F)F)c2)sc2c1CCC(=O)C2
inactive: T-47D breast 17.8% | MDA-MB-435 melanoma 59.4% | SW-620 colon 13.8% | MCF7 breast 34.7% | HCT-116 colon 12.3% | HCC-2998 colon 87% | KM12 colon 32.2%

CC(=C(c1ccc(OCCN(C)C)cc1)c1ccc(OCCN(C)C)cc1)c1ccc(Cl)cc1
active: T-47D breast -53.7% | MDA-MB-435 melanoma -82.8% | MCF7 breast -77.6% | HCT-116 colon -65.1% | HCC-2998 colon -87.7% | KM12 colon -65.2%

CCCNNC(=O)c1ccc(-c2ccc(NC(=O)CCCCCCC(=O)N[C@H](C(=O)N3C[C@H](O)C[C@H]3C(=O)N[C@@H](C)c3ccc(-c4scnc4C)cc3)C(C)(C)C)cc2)cc1
active: T-47D breast 9.23% | HCT-116 colon 7.95%
inactive: BT-549 breast 50.5% | SW-620 colon 12.1% | MCF7 breast 12% | HCC-2998 colon 19.4% | KM12 colon 26.7%

Cc1ccc2c(n1)C(=O)C(Cl)=C(Nc1ccc(C)c(C)c1)C2=O
active: T-47D breast 3.29% | MDA-MB-435 melanoma -82.6% | MCF7 breast -60.5%
inactive: SW-620 colon 33.5% | HCT-116 colon 12.2% | HCC-2998 colon 57.6% | KM12 colon 51.9%

Cc1csc(/N=C(N)/N=C(\N)c2cccc(Br)c2)n1
inactive: T-47D breast 74.3% | BT-549 breast 92.6% | MCF7 breast 73.3% | HCT-116 colon 88.8% | HCC-2998 colon 97% | KM12 colon 73.2%

Clc1ccc2[nH]cc(-c3cncn3CCc3ccc4c(c3)OCO4)c2c1
inactive: T-47D breast 37.8% | MDA-MB-435 melanoma 71.3% | SW-620 colon 79.5% | MCF7 breast 63% | HCT-116 colon 63.2% | HCC-2998 colon 89.9% | KM12 colon 74.6%

NC(=O)c1c(NC(=O)c2ccc(C(F)(F)F)cc2)sc2c1CCC(=O)C2
active: T-47D breast -28.9% | MDA-MB-435 melanoma -8.14% | SW-620 colon -17.5% | MCF7 breast 5.66% | HCT-116 colon 3.88% | KM12 colon 3.34%
inactive: HCC-2998 colon 32.3%

Fc1ccc2nc(-c3cnn4cccnc34)sc2c1
inactive: T-47D breast 44.2% | MDA-MB-435 melanoma 108% | SW-620 colon 93.7% | MCF7 breast 26.7% | HCT-116 colon 88.8% | HCC-2998 colon 83% | KM12 colon 79.8%

Cc1ccc(-c2cc3nc(C(Cl)Cl)nc(-c4ccc(S(=O)(=O)N(C)C)cc4)n3n2)cc1
inactive: T-47D breast 93.8% | MDA-MB-435 melanoma 88.6% | SW-620 colon 83.1% | MCF7 breast 74.2% | HCT-116 colon 62.9% | HCC-2998 colon 91.7% | KM12 colon 86.5%

COc1ccc(C(=O)c2c(N)c(C#N)cn2-c2ccc(Cl)cc2Cl)cc1
inactive: T-47D breast 92.9% | BT-549 breast 111% | SW-620 colon 98.3% | MCF7 breast 99.4% | HCT-116 colon 97.7% | HCC-2998 colon 103% | KM12 colon 102%

CCOC(=O)c1c(NC(=O)c2ccc(C(F)(F)F)cc2)sc2c3c(ccc12)OCN(C)C3
active: T-47D breast 4.14% | MDA-MB-435 melanoma -16.8% | SW-620 colon -52.4% | MCF7 breast -61.7% | HCT-116 colon -75.8% | HCC-2998 colon -13.8%
inactive: KM12 colon 12.1%

O=C(CCCCCCN1CC(=O)N2[C@@H](c3cccs3)c3[nH]c4ccccc4c3C[C@H]2C1=O)NO
inactive: T-47D breast 42.7% | BT-549 breast 104% | SW-620 colon 82.7% | MCF7 breast 52.1% | HCT-116 colon 60.5% | HCC-2998 colon 101% | KM12 colon 81.8%

CN(C)S(=O)(=O)c1ccc(-c2nc(C(Cl)Cl)nc3cc(-c4ccccc4)nn23)cc1
inactive: T-47D breast 89.5% | MDA-MB-435 melanoma 81.6% | MCF7 breast 72% | HCT-116 colon 72.3% | HCC-2998 colon 100% | KM12 colon 74%

CN1c2ccccc2Sc2cc(/C=N/Nc3ccnc4cc(Cl)ccc34)ccc21
inactive: T-47D breast 87.4% | BT-549 breast 99% | SW-620 colon 84.8% | MCF7 breast 49.4% | HCT-116 colon 57.3% | HCC-2998 colon 110% | KM12 colon 86.8%

O=C(CSc1cc[n+](CCCCO)c2ccccc12)n1ccc2ccccc21
inactive: T-47D breast 96.6% | MDA-MB-435 melanoma 107% | SW-620 colon 99% | MCF7 breast 94.6% | HCT-116 colon 99.6% | HCC-2998 colon 113% | KM12 colon 96.9%
